Data from PubChem BioAssay (NCI).
This is part of a sample that, as a whole, favours compounds with a hit. Of some 79,000 tested, about 15% had one in any assay. Unmarked numbers belong to inactive results. Activity calls are given as the source filed them. Cut-off read from the data, not from the text of the source: active = growth inhibition above about 70%; inactive = the rest.

Key:
[1] = NCI Yeast Anticancer Drug Screen. Data for the rad50 strain (AID 155);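 note: 0% = growth of vehicle-only cultures of the same strain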; details: S. cerevisiae rad50 strain growth inhibition, active compounds read high
Method in brief: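 DNA repair mutant yeast, compound exposure, growth read-out; inhibition is taken relative to vehicle.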

[2] = NCI Yeast Anticancer Drug Screen. Data for the mec2-1 strain (AID 157); details: S. cerevisiae mec2-1 strain, active compounds read high
Method in brief: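 Using mec2-1 yeast: add compound, measure growth, express inhibition versus vehicle-treated cultures.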

[3] = NCI Yeast Anticancer Drug Screen. Data for the sgs1 mgt1 strain (AID 161);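 note: 0% = growth of cultures given vehicle only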; details: S. cerevisiae sgs1 mgt1 strain, active compounds read high
Method in brief: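 Percent growth inhibition was derived by comparing compound-exposed mutant yeast with vehicle-exposed cultures. The strain carries alterations in DNA damage repair.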

[4] = NCI Yeast Anticancer Drug Screen. Data for the cln2 rad14 strain (AID 165);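 note: 0% = growth equal to vehicle treated cultures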; details: S. cerevisiae cln2 rad14 strain, active compounds read high
Method in brief: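 Yeast strain cln2 rad14, bearing defects in cell cycle control and DNA repair, serves as the test system; values reflect growth inhibition compared with vehicle.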

[5] = NCI Yeast Anticancer Drug Screen. Data for the bub3 strain (AID 167); details: S. cerevisiae bub3 mutant strain, active compounds read high
Method in brief: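 In this screen, a yeast mutant lacking normal mitotic checkpoint function is challenged with compound. Relative growth versus vehicle gives the inhibition value.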

[6] = NCI Yeast Anticancer Drug Screen. Data for the mlh1 rad18 strain (AID 175); details: S. cerevisiae mlh1 rad18 strain growth inhibition, active compounds read high
Method in brief: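 Steps: expose repair-defective yeast to compound; measure growth; express inhibition against vehicle-treated controls.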

[7] = at 5.0 µM (retest, dose inferred, filed as 0.5)
[8] = at 50.0 µM (retest, dose inferred, filed as 5.0)

| Structure (SMILES) | growth inhibition [1, 7] | growth inhibition [1, 8] | growth inhibition ([1]; at 50.0 µM) | growth inhibition [2, 7] | growth inhibition [2, 8] | growth inhibition ([2]; at 50.0 µM) | growth inhibition [3, 7] | growth inhibition [3, 8] | growth inhibition ([3]; at 50.0 µM) | growth inhibition [4, 7] | growth inhibition [4, 8] | growth inhibition ([4]; at 50.0 µM) | growth inhibition [5, 7] | growth inhibition [5, 8] | growth inhibition ([5]; at 50.0 µM) | growth inhibition [6, 7] | growth inhibition [6, 8] | growth inhibition ([6]; at 50.0 µM) |
| --- | --- | --- | --- | --- | --- | --- | --- | --- | --- | --- | --- | --- | --- | --- | --- | --- | --- | --- |
| COc1ccc(/C=C\Cc2cc3c(cc2OCCO)OCO3)cc1 | 3% | 92% (active) | 96.7% (active) | 7% | 95% (active) | 96.7% (active) | 7% | 97% (active) | 97.8% (active) | 1% | 82% (active) | 69.6% | -1% | 96% (active) | 85.6% (active) | -2% | 97% (active) | 97.2% (active) |
| Oc1cccc2ccncc12 | 7% | 9% | 29.3% | -14% | 14% | 20.4% | 3% | 16% | 22.1% | 13% | 29% | 9.05% | 2% | 14% | 21.1% | 2% | 43% | 58.4% |
| CCC(=C(c1ccc(OCCN(C)C)cc1)c1cccc(O)c1)c1ccccc1 (mixture of isomers) | 34% | 97% (active) | 86% (active) | 10% | 99% (active) | 62% | 44% | 98% (active) | 96.5% (active) | 34% | 97% (active) | 76.9% (active) | 23% | 99% (active) | 76.5% (active) | 64% | 98% (active) | 94% (active) |
| COc1ccc2c(Cc3ccc(O)cc3)cncc2c1O | -1% | 6% | 8.65% | -8% | 26% | 51.5% | -3% | 16% | -7.15% | 5% | 4% | 91.8% (active) | -5% | -4% | 71.5% (active) | 6% | 27% | 97.6% (active) |
| CC(C)c1cc(C(C)C)c(Cl)c(Cl)c1O (tested in a mixture with another compound) | 1% | 44% | 99.3% (active) | 3% | 100% (active) | 99.5% (active) | 6% | 98% (active) | 99.5% (active) | 5% | 73% (active) | 98.9% (active) | 0% | 77% (active) | 87.5% (active) | -1% | 14% | 84.5% (active) |
| O=S(=O)(SCc1ccccc1)C(c1ccccc1)c1ccccc1 | 10% | 6% | 89.7% (active) | 13% | 6% | 98.6% (active) | 13% | 31% | 98% (active) | 5% | -17% | 95.5% (active) | 13% | 39% | 99.1% (active) | 20% | 18% | 98% (active) |
| O=C(O)C1CCC(CC2CC3CCC2C3)CC1 (configuration not stated) | -146% | 79% (active) | 74.7% (active) | -54% | 54% | 88.5% (active) | -58% | 85% (active) | 41.8% | -79% | 65% | 44.2% | -73% | 69% | 73.3% (active) | -125% | 86% (active) | 53.8% |
| CCN(CC)CCSCCCNc1cc(C)nc2c1ccc1c2ccc2c(NCCCSCCN(CC)CC)cc(C)nc21 | 5% | 92% (active) | 97.3% (active) | 3% | 70% (active) | 97.4% (active) | -2% | 49% | 97.8% (active) | -3% | 42% | 72.5% (active) | 4% | 67% | 94.4% (active) | 8% | 94% (active) | 95.8% (active) |
| NC(=Nc1ccccc1)SCc1ccc([N+](=O)[O-])cc1 | 47% | 67% | 30.2% | 51% | 78% (active) | 43% | 13% | 71% (active) | 57.2% | 52% | 76% (active) | 16.8% | 29% | 76% (active) | 70.5% (active) | 43% | 70% (active) | 19.4% |
| COc1cccc2c1OC(c1ccc(C#N)cc1)C([N+](=O)[O-])=C2 (configuration not stated) | 84% (active) | 97% (active) | 86.2% (active) | 84% (active) | 98% (active) | 90.8% (active) | 87% (active) | 98% (active) | 87.2% (active) | 47% | 97% (active) | 89.8% (active) | 74% (active) | 98% (active) | 89.8% (active) | 92% (active) | 98% (active) | 83.5% (active) |
| CCCCCCCC(=O)O[C@H]1[C@H]2[C@@H](CC1(C)C)C(=O)[C@]13O[C@H]1C(=O)[C@]1(CO1)[C@]23C | 48% | 98% (active) | 91% (active) | 47% | 98% (active) | 92.8% (active) | 65% | 98% (active) | 92.7% (active) | 80% (active) | 98% (active) | 90.8% (active) | 83% (active) | 97% (active) | 90.4% (active) | 73% (active) | 97% (active) | 91.5% (active) |
| O=C(O)c1cc2c3ccccc3sc2c2ccccc12 | -2% | 4% | 55.4% | -3% | -4% | 5.3% | -1% | 3% | 15.1% | -3% | -3% | 2.45% | -3% | -2% | 19.7% | -3% | -2% | 28% |
| Cc1ccc2c(c1)C1(SC(CC(=O)O)C(=O)N1c1ccc(Cl)cc1)C(=O)N2 (configuration not stated) | 4% | 5% | 2.3% | 0% | -1% | 12.3% | 1% | -6% | -6.85% | -1% | -4% | -4.2% | 1% | 0% | -2.8% | 0% | -49% | 10.5% |
| CCCCNCc1c(O)ccc2ccccc12 | 14% | 99% (active) | 99.1% (active) | 3% | 99% (active) | 99.2% (active) | 17% | 99% (active) | 99.1% (active) | 10% | 98% (active) | 95.8% (active) | 21% | 99% (active) | 99% (active) | 36% | 99% (active) | 99.2% (active) |
| O=C(O)/C=C/C(=O)NNc1nc2ccccc2s1 | -4% | -1% | 23.1% | -9% | 2% | -5.25% | 0% | -25% | 50.3% | -25% | 1% | 23.1% | -31% | -21% | -13.2% | -7% | 20% | 70.2% (active) |
| CN(C)c1ccc(-c2c(C#N)c(-c3ccccc3)n(NS(=O)(=O)c3ccccc3)c(=O)c2C#N)cc1 | 19% | 36% | 71% (active) | 23% | 32% | 75.5% (active) | 34% | 50% | 75.2% (active) | 44% | 53% | 80.8% (active) | 54% | 51% | 76.2% (active) | 17% | 31% | 72.2% (active) |
| CCCOC(=O)C1CCCCC1C(=O)OCCC (configuration not stated) | 7% | -17% | 0.8% | -1% | -15% | 18.3% | -2% | 16% | -10.1% | -4% | 14% | 71.2% (active) | 1% | -2% | 5.3% | -7% | -4% | -12.7% |
| C=CCN1/C(=C/C=C\c2sc3ccccc3[n+]2CC=C)Sc2ccccc21 | 60% | 98% (active) | 91.7% (active) | 80% (active) | 99% (active) | 93.6% (active) | 95% (active) | 99% (active) | 93.7% (active) | 93% (active) | 99% (active) | 93.5% (active) | 98% (active) | 99% (active) | 92.2% (active) | 90% (active) | 98% (active) | 91.8% (active) |
| CN(C)c1ccc(SC(=S)NCc2ccccc2)cc1 | 4% | 92% (active) | 97.5% (active) | -7% | 92% (active) | 98.2% (active) | -2% | 82% (active) | 96.3% (active) | -3% | 28% | 95.8% (active) | -8% | 96% (active) | 97% (active) | 4% | 90% (active) | 94.4% (active) |
